{"source": "PubChem BioAssay AID588475", "about": "(Sanford-Burnham Center for Chemical Genomics, 2011)", "note": "The campaign covered roughly 350,000 compounds. About 2,100 (0.6%) were called active. This is one part of a sample in which actives are shown more often than they occur. Unmarked numbers belong to inactive results.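 Rule for the calls: active = inhibition of the ligand-induced calcium signal above about 50% at the single tested concentration (limit read from the data); inactive = the rest.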"}
{"experiment": "blockers of CRF-evoked CRF-R2/CRF-BP calcium response – cell-based, HEK293, calcium dye fluorescence, uHTS, primary screen (AID 588475)", "details": "CRF-induced calcium fluorescence, at 11.8 µM, stronger effect = higher value"}
{"smiles": "Cc1ccc(CNC(=O)CCNC(=O)Cn2ccc3ccccc3c2=O)cc1", "inhibition": "87.1% (active)"}
{"smiles": "CCNC(=O)COC(=O)CCNC(=O)c1cccc(C)c1", "inhibition": "3.93%"}
{"smiles": "COc1cccc(NC(=S)NC(=O)c2c(Cl)c(C)nn2C)c1", "inhibition": "-4.16%"}
{"smiles": "O=C1CCC(CCC(=O)N2CCCC(C(=O)c3ccc(Cl)cc3)C2)=NN1", "note": "(centres undefined)", "inhibition": "-7.3%"}
{"smiles": "COc1cccc(-n2c(SCC(=O)NC3CCS(=O)(=O)C3)nc3ccccc3c2=O)c1", "note": "(centres undefined)", "inhibition": "3.38%"}
{"smiles": "CC(C)c1ccc2c(c1)c(SC(C)(C)C)c(CC(C)(C)C(=O)O)n2Cc1ccc(Cl)cc1", "inhibition": "54.3% (active)"}
{"smiles": "CS(=O)(=O)N(Cc1nc2sc3c(c2c(=O)[nH]1)CCCC3)C1CCCCC1", "inhibition": "-0.95%"}
{"smiles": "O=C(Nc1ccc(S(=O)(=O)Nc2nccs2)cc1)c1cccc(S(=O)(=O)N2CCOCC2)c1", "inhibition": "-0.01%"}
{"smiles": "Cc1nn(-c2ccc([N+](=O)[O-])cc2)c(N)c1-c1ccccc1", "inhibition": "51.6% (active)"}
{"smiles": "Cc1ccc(CNC(=O)c2cc(-c3ccccc3C)n(CC3CC(c4cccc([N+](=O)[O-])c4)=NO3)n2)cc1", "note": "(centres undefined)", "inhibition": "78.1% (active)"}
{"smiles": "O=C(CSc1nnc(CNC(=O)c2ccc(F)cc2)o1)Nc1ccc2c(c1)OCO2", "inhibition": "-5.95%"}
{"smiles": "Cc1cccc(OC(C)C(=O)N2CCc3ccccc3C2)c1", "note": "(centres undefined)", "inhibition": "16.6%"}
{"smiles": "COC(=O)c1ccccc1NS(=O)(=O)c1ccc2[nH]c(=O)[nH]c2c1", "inhibition": "17.7%"}
{"smiles": "Cc1cc2c(cc1C)NC(c1ccccn1)C1=C(CC(C)(C)CC1=O)N2", "note": "(centres undefined)", "inhibition": "7.43%"}
{"smiles": "O=C(NCCCN1CCOCC1)c1ccccc1NS(=O)(=O)c1ccc(Br)cc1", "inhibition": "1.32%"}
{"smiles": "COC(=O)c1ccc(Cc2ccccc2)o1", "inhibition": "53% (active)"}
{"smiles": "COC(=O)Cn1cnc2scc(-c3ccc(C)c(C)c3)c2c1=O", "inhibition": "0.19%"}
{"smiles": "COc1cc(C2C(C(=O)Nc3ccc(F)cc3)=C(C)Nc3nc(CCCO)nn32)cc(OC)c1OC", "note": "(centres undefined)", "inhibition": "5.65%"}
{"smiles": "COc1ccc(CCN=C2SCC(=O)N2Cc2ccccc2)cc1OC", "inhibition": "7.2%"}
{"smiles": "O=S(=O)(NCc1ccc2c(c1)OCO2)c1cccc2nsnc12", "inhibition": "-14.6%"}
{"smiles": "COc1ccc2[nH]c(=O)c(CN(Cc3cccnc3)S(=O)(=O)c3ccccc3F)cc2c1", "inhibition": "-7.64%"}
{"smiles": "O=C(N/N=C/c1cccc2cccnc12)[C@H]1C[C@@H]1c1ccccc1", "inhibition": "-18.3%"}
{"smiles": "O=C(CSCC(=O)Nc1cccc([N+](=O)[O-])c1)Nc1ccccc1", "inhibition": "54% (active)"}
{"smiles": "CN(C)c1ccc(/C=C2\\NC(=S)N(Cc3ccccc3)C2=O)cc1", "inhibition": "-149%"}
{"smiles": "CCc1ccc(NC(=O)CC2C(=O)NCCN2C(=S)Nc2ccccc2)cc1", "note": "(centres undefined)", "inhibition": "-42.6%"}
{"smiles": "CCc1nn(CC(=O)N2CCN(CC)CC2)c(=O)c2cccn12", "inhibition": "-5.15%"}
{"smiles": "Cc1ccc(C(=O)c2coc3ccc(O)c(CN(C)C)c23)cc1", "inhibition": "-15.4%"}
{"smiles": "COc1ccc(CCNC(=O)COC(=O)c2ncc(Cl)c(Cl)c2Cl)cc1OC", "inhibition": "-0.24%"}
{"smiles": "Cc1nc(N)c(Br)c(C)c1Br", "inhibition": "-2.67%"}
{"smiles": "Cc1ccc(S(=O)(=O)N(CC(O)CN2CCCCC2)c2cccc([N+](=O)[O-])c2)cc1", "note": "(centres undefined)", "inhibition": "-12.3%"}
{"smiles": "O=[N+]([O-])c1ccc(C(S(=O)(=O)Cc2ccccc2)S(=O)(=O)Cc2ccccc2)cc1", "inhibition": "5.72%"}
{"smiles": "Cc1ccc(C)c(S(=O)(=O)N2CC(=O)Nc3ccccc32)c1", "inhibition": "-4.23%"}
{"smiles": "O=C(O)CC(SCC(=O)Nc1ccc(Br)cc1)C(=O)O", "note": "(centres undefined)", "inhibition": "57.3% (active)"}
{"smiles": "COc1ccc(CCn2c(NN=C3CCCC3)nc3c2c(=O)[nH]c(=O)n3C)cc1", "inhibition": "-0.67%"}
{"smiles": "CC(=O)NNC1=Nc2ccccc2N(C)C(C)C1", "note": "(centres undefined)", "inhibition": "19%"}
{"smiles": "COc1ccc(Cl)cc1NC(=O)CNc1ccccc1F", "inhibition": "61.7% (active)"}
{"smiles": "COc1ccc(/C=C2/CCCc3ccccc3C2=O)cc1", "inhibition": "4.03%"}
{"smiles": "CC(O)c1ccc(OCCN(C)c2ccccn2)cc1", "note": "(centres undefined)", "inhibition": "-5.71%"}
{"smiles": "Cc1ccc(C(=O)Nc2nnc(C3=COCCO3)o2)cc1C", "inhibition": "51.4% (active)"}
{"smiles": "COc1cccc(CNC(=O)CCC2CCCN(C(=O)c3ccc(F)c(Cl)c3)C2)c1", "note": "(centres undefined)", "inhibition": "6.37%"}
{"smiles": "CCOC(=O)C1=NNC2(c3ccc(Cl)cc3)C(=O)N(c3cc(C)cc(C)c3)C(=O)C12", "note": "(centres undefined)", "inhibition": "17.3%"}
{"smiles": "CCOC(=O)C(C)N(c1ccccc1Cl)S(C)(=O)=O", "note": "(centres undefined)", "inhibition": "-3.83%"}
{"smiles": "O=C(O)C1=C(C(=O)O)C2CCC1C2", "inhibition": "17.1%"}
{"smiles": "Cc1ccccc1C(CC(=O)c1cccs1)C(C#N)C#N", "note": "(centres undefined)", "inhibition": "-24.6%"}
{"smiles": "CC1CCN(C(=S)NC2CC3CCC2C3)CC1", "note": "(centres undefined)", "inhibition": "18.3%"}
{"smiles": "Cc1ccsc1/C=N/NC(=O)Cc1cc(=O)[nH][nH]1", "inhibition": "14.1%"}
{"smiles": "COc1cccc(NC(=O)c2cc(S(=O)(=O)N3CCc4ccccc43)cn2C)c1", "inhibition": "82.7% (active)"}
{"smiles": "COc1ccccc1C(=O)Nc1ccccc1C(=O)Nc1ccccc1", "inhibition": "6.12%"}
{"smiles": "CCOC(=O)c1nnn(-c2nonc2-n2cccc2)c1CN1CCC(C(=O)OCC)CC1", "inhibition": "17.9%"}
{"smiles": "Cc1ccc(NC(=O)c2oc3ccccc3c2C)c([N+](=O)[O-])c1", "inhibition": "-13.1%"}
{"smiles": "Cc1cc(C(=O)OC(C)C(=O)NC2CCCCC2C)c(C)o1", "note": "(centres undefined)", "inhibition": "-2.53%"}
{"smiles": "CC1=CC(=C(C#N)c2nc3ccccc3s2)C=C(C)N1c1ccc(F)cc1F", "inhibition": "-130%"}
{"smiles": "COc1ccccc1NC(=O)CC(NCCN(C)C)C(=O)O", "note": "(centres undefined)", "inhibition": "3.95%"}
{"smiles": "COCCN(C(=S)Nc1ccccc1OC)C1CCN(C(C)C)CC1", "inhibition": "-0.52%"}
{"smiles": "Cc1ccc(C)c(NC(=O)COC(=O)CSc2ccccc2)c1", "inhibition": "6.02%"}
{"smiles": "CC(C)c1cc(C(=O)N(C)C2CCCN(Cc3ccccc3F)C2)n(C)n1", "note": "(centres undefined)", "inhibition": "-12.1%"}
{"smiles": "COc1cc(OC)cc(C(=O)Nc2ncc3c(n2)CC(C)(C)CC3=O)c1", "inhibition": "20%"}
{"smiles": "CC1Cc2ccccc2N1C(=O)Cn1cnc2ccccc2c1=O", "note": "(centres undefined)", "inhibition": "0.2%"}
{"smiles": "N#Cc1ccc(-c2ccc(Cl)cc2)nc1Oc1ccc(F)cc1", "inhibition": "-14%"}
{"smiles": "Cc1cccc(N2CCN(C(C)C(=O)N3CCc4ccccc43)CC2)c1C", "note": "(centres undefined)", "inhibition": "-7.95%"}
{"smiles": "O=C1c2ccccc2-c2ncnc3c(N4CCOCC4)cc(N4CCOCC4)c1c23", "inhibition": "54% (active)"}
{"smiles": "CCS(=O)(=O)C1=NSC2=NC(=O)/C(=C\\c3ccc(OS(=O)(=O)c4ccccc4)cc3)C(=N)N21", "inhibition": "0.32%"}
{"smiles": "CN(C)S(=O)(=O)c1ccc(C(=O)NCC(C)(C)N2CCOCC2)cc1", "inhibition": "15.6%"}
{"smiles": "Cc1ccccc1Nc1scc(-c2ccc(Br)cc2)[n+]1-c1ccccc1C", "inhibition": "56.5% (active)"}
{"smiles": "O=C1/C(=C/c2ccc(F)cc2)SC(=S)N1CCCC(=O)N1CCCCC1CCO", "note": "(centres undefined)", "inhibition": "-17.3%"}
{"smiles": "COC(=O)c1ccc(NC(=O)c2ccccc2NS(=O)(=O)c2ccccc2)cc1", "inhibition": "61% (active)"}
{"smiles": "COc1cccc(OC)c1C(=O)N1CCN(Cc2ccccc2F)CC1", "inhibition": "24.1%"}
{"smiles": "Cc1cc(=O)n2nc(N3CCC(C(=O)Nc4c(F)c(F)c(F)c(F)c4F)CC3)sc2n1", "inhibition": "88.8% (active)"}
{"smiles": "CN(C)c1ccc(C=C2C(=O)OC3(CCCC3)OC2=O)cc1", "inhibition": "66.8% (active)"}
{"smiles": "COc1cccc(NC(=S)C(C#N)=C2N(C)c3ccccc3N2C)c1", "inhibition": "79.1% (active)"}
{"smiles": "COc1ccc(C)cc1NC(=O)CSc1ccc(Cl)cc1", "inhibition": "5.69%"}
{"smiles": "Cc1nc(C)c2c(c1C(F)(F)F)-c1ccccc1C2(F)F", "inhibition": "-1.72%"}
{"smiles": "CCCCCCNC(=O)O[C@]12C[C@@H](C(=O)OC)[C@@H](C(=O)OC)C[C@@]1(O)CN(S(=O)(=O)c1ccc(C)cc1)C2", "inhibition": "-0.13%"}
{"smiles": "Cc1ccc(OCC(=O)Nc2ccccc2C(=O)NC2CC2)cc1C", "inhibition": "0.16%"}
{"smiles": "COC(=O)Nc1ncc(CN2C(=O)c3ccccc3C2=O)s1", "inhibition": "-1.89%"}
{"smiles": "Cc1cccc(-c2nc(CS(=O)CC(=O)NC(C)CCc3ccccc3)c(C)o2)c1", "note": "(centres undefined)", "inhibition": "-5.77%"}
{"smiles": "Cc1nn(C(=O)c2ccoc2C)c(N)c1-c1ccccc1", "inhibition": "4.6%"}
{"smiles": "CN(C(=O)c1cccc(NC(=O)Cc2ccc([N+](=O)[O-])cc2)c1)C1CCC1", "inhibition": "10.4%"}
{"smiles": "FC(F)(F)c1cc(-c2ccco2)nc(NCc2ccc(Cl)cc2)n1", "inhibition": "-24.6%"}
{"smiles": "CCc1nnc(NC(=O)CSc2nc(SC)ns2)s1", "inhibition": "-5.79%"}
{"smiles": "CC(C)CCOc1ccc(C(=O)Nc2cc(S(=O)(=O)N3CCOCC3)ccc2N2CCOCC2)cc1", "inhibition": "19.1%"}
{"smiles": "O=C(O)CC/C(=C\\c1cc2c(cc1Br)OCO2)c1nc2ccccc2s1", "inhibition": "8.13%"}
{"smiles": "Cn1nc(-c2ccccc2)c2cc([N+](=O)[O-])ccc21", "inhibition": "-1.55%"}
{"smiles": "CN(C)S(=O)(=O)c1cccc(NC(=S)N/N=C/C(=O)c2ccccc2)c1", "inhibition": "3.21%"}
{"smiles": "COc1ccc(S(=O)(=O)N2CCc3ccccc32)cc1C(=O)Nc1cc(S(C)(=O)=O)ccc1Cl", "inhibition": "2.64%"}
{"smiles": "O=C(NNC(=S)NCCCN1CCOCC1)c1ccncc1", "inhibition": "1.88%"}
{"smiles": "O=C(NC1CC1)C1CCCN(C(=O)NC2CCCCC2)C1", "note": "(centres undefined)", "inhibition": "1.71%"}
{"smiles": "CN(C)/C(=N\\OC(=O)c1ccccc1)c1nonc1N", "inhibition": "28.8%"}
{"smiles": "CCOC(=O)CN1CCC(c2ccccc2)CC1", "inhibition": "-2.05%"}
{"smiles": "FC(F)(F)Oc1ccc(NC(=S)NCc2ccccc2)cc1", "inhibition": "44.6%"}
{"smiles": "COc1ccc(C(=O)NCCNc2ccc([N+](=O)[O-])cn2)cc1", "inhibition": "3.69%"}
{"smiles": "CCOC(=O)N1CCC(NC(=O)C(NS(=O)(=O)c2ccc3c(c2)CCN3C(=O)CC)C(C)C)CC1", "note": "(centres undefined)", "inhibition": "-2.51%"}
{"smiles": "CC(C)(C)c1ccc(/C=C2\\SC(=O)N=C2N)cc1", "inhibition": "9.93%"}
{"smiles": "Cc1ccccc1N1CCN(C2CCCN(C(=O)c3ocnc3C)C2)CC1", "note": "(centres undefined)", "inhibition": "1%"}
